Potency data for 18 molecules are collected here from PubChem BioAssay (NCATS).

Inconclusive results are not listed. Activity calls are given as the source filed them. The call rests on the fitted dose curve; in most records, active means well fitted cell-killing curve with a large enough effect; inconclusive means small, poorly fitted or top-dose-only effect, or effect the other way; inactive means no such curve, though single readings can be large or run the other way.

Assay [1] in a line: Quantitative High-Throughput drug screen in 47 multiple myeloma cell lines against the NCATS MIPE library collection: XG6_PLB cell viability assay (AID 1919865). Further: nearly all actives have a fitted effect of over 40% in size. Further: potency means the concentration at half of the fitted maximal effect. The method in brief: (§1)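 Cells were exposed to library compounds for 48 hours, after which ATP was measured by CellTiter-Glo. Signal was taken as median relative luminescence units.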
A short description of assay [2]: Quantitative High-Throughput drug screen in 47 multiple myeloma cell lines against the NCATS MIPE library collection: XG1_PLB cell viability assay (AID 1919866). Further: nearly all actives have a fitted effect of over 35% in size. Further: potency means the concentration at half of the fitted maximal effect. Put shortly: as §1
A short description of assay [3]: Quantitative High-Throughput drug screen in 47 multiple myeloma cell lines against the NCATS MIPE library collection: VP6_DJ cell viability assay (AID 1919867). Further: nearly all actives have a fitted effect of over 40% in size. Further: potency means the concentration at half of the fitted maximal effect. Put shortly: as §1
Assay [4] can be described thus: Quantitative High-Throughput drug screen in 47 multiple myeloma cell lines against the NCATS MIPE library collection: UTMC2_PLB cell viability assay (AID 1919868). Further: nearly all actives have a fitted effect of over 55% in size. Further: potency means the concentration at half of the fitted maximal effect. As to conditions: CellTiter-Glo ATP luminescence, 48 h; viability (% of DMSO control): at 45.8 µM (top of the series). The method in brief:
as §1
On the technique in general: In ATP-based viability assays light output follows the ATP content of the culture.

Assay [5] can be described thus: Quantitative High-Throughput drug screen in 47 multiple myeloma cell lines against the NCATS MIPE library collection: PE2_PLB cell viability assay (AID 1919869). Further: nearly all actives have a fitted effect of over 35% in size. Further: potency means the concentration at half of the fitted maximal effect. The method in brief:
as §1

The nature of assay [6]: Quantitative High-Throughput drug screen in 47 multiple myeloma cell lines against the NCATS MIPE library collection: RPMI8226_ATCC cell viability assay (AID 1919871). Further: nearly all actives have a fitted effect of over 30% in size. Further: potency means the concentration at half of the fitted maximal effect. The method in brief:
as §1

Assay [7] is described as follows: Quantitative High-Throughput drug screen in 47 multiple myeloma cell lines against the NCATS MIPE library collection: OPM2_DSMZ cell viability assay (AID 1919872). Further: nearly all actives have a fitted effect of over 30% in size. The method in brief:
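Approved and investigational drugs from MIPE 4.0 were added by pin tool to 500 cells per well. After 48 hours at 37C, ATP-based CellTiter-Glo luminescence indicated remaining viability.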

Assay [8] in a line: Quantitative High-Throughput drug screen in 47 multiple myeloma cell lines against the NCATS MIPE library collection: PCM6_Riken cell viability assay (AID 1919870). Further: nearly all actives have a fitted effect of over 30% in size. Further: potency means the concentration at half of the fitted maximal effect. Put shortly: as §1
Assay [9] is described as follows: Quantitative High-Throughput drug screen in 47 multiple myeloma cell lines against the NCATS MIPE library collection: U266_ATCC cell viability assay (AID 1919864). Further: nearly all actives have a fitted effect of over 35% in size. Further: potency means the concentration at half of the fitted maximal effect. The method in brief: as §1

In the case of `CCc1cccc(CC)c1NC(=O)N1Cc2[nH]nc(NC(=O)c3ccc(N4CCN(C)CC4)cc3)c2C1`, the Potency is 8.33 µM (active) in assay [1]; 0.935 µM (active) in assay [2]; 5.9 µM (active) in assay [3]; 0.743 µM (active) in assay [4]; 20.9 µM (active) in assay [5]; 18.7 µM (active) in assay [6].
With `Cn1cc(-c2ccc3nnc(Sc4ccc5ncccc5c4)n3n2)cn1`, the Potency in [1] was 26.4 µM (active); in assay [2], 26.4 µM (active); in assay [3], 18.7 µM (active). Also, the Potency entry in assay [7] is “inactive”.
For `CN1CCC(COc2cnc(-c3cccc(Cn4nc(-c5cccc(C#N)c5)ccc4=O)c3)nc2)CC1`, the Potency was 0.0332 µM (active) in [1]; 0.332 µM (active) in [2]; 0.59 µM (active) in assay [3]; 0.526 µM (active) in assay [4]; 1.05 µM (active) in assay [5].
As to `CO[C@H]1C=CO[C@@]2(C)Oc3c(C)c(O)c4c(O)c(c(C=NN5CCN(C)CC5)c(O)c4c3C2=O)NC(=O)C(C)=CC=C[C@H](C)[C@H](O)[C@@H](C)[C@@H](O)[C@@H](C)[C@H](OC(C)=O)[C@H]1C`, the Potency result in [1], in assay [2], in assay [4], in [5], in assay [8] and in assay [6] was “inactive” in each case. The Potency result in assay [7] is “inactive”.
Turning to `CNC(=O)c1ccc2c(C(=Nc3cccc(CN(C)C)c3)c3ccccc3)c(O)[nH]c2c1`, the Potency in [1] is 16.6 µM (active); in assay [2] it was 14.8 µM (active); in assay [3], 16.6 µM (active); in assay [4] it was 16.6 µM (active); in [8], 16.6 µM (active); in assay [6] it was 13.2 µM (active). Further, the Potency entry in assay [7] is “inactive”.
With `O=C(O)c1nc(=O)[nH]c(=O)[nH]1`, the Potency result in assay [9] and in assay [7] was “inactive” each time. Moreover, the Potency in assay [6] was 10.2 µM (active).
Regarding `C=C[C@@H]1CN2CCC1C[C@@H]2C(O)c1ccnc2ccc(OC)cc12` (stereo partly specified), in [9], the Potency was 10.5 µM (active). Also, the Potency result in assay [4], in assay [5] and in [7] was “inactive” throughout.
As to `O=C(Nc1ccccc1)Nc1ccc(-c2ccc(C(=O)[C@H]3CCC[C@H]3C(=O)O)cc2)cc1`, the Potency in assay [1] was 4.69 µM (active); in assay [2] it was 2.96 µM (active). In addition, the Potency entry in assay [3], in [5], in [6] and in assay [7] was “inactive” in each case.
As for `COc1cc2c(cc1Cc1cccc(Cl)c1F)c(=O)c(C(=O)O)cn2[C@H](CO)C(C)C`, the Potency in assay [1] was 18.7 µM (active); in [2], 18.7 µM (active); in assay [3], 10.5 µM (active); in assay [5], 23.5 µM (active); in assay [8] it was 16.6 µM (active); in [6], 14.8 µM (active).
On to `CN1C(=O)C[C@H](C(=O)N[C@@H](Cc2cnc[nH]2)C(=O)N2CCC[C@@H]2C(N)=O)NC1=O`, for which the Potency in assay [1], in assay [2] and in assay [3] was 10.5 µM (active) throughout. Also, the Potency entry in [6] was “inactive”.
On to `CNC(=O)c1c(-c2ccc(F)cc2)oc2cc(N(CCO)S(C)(=O)=O)c(C3CC3)cc12`, for which the Potency in [1] is 18.7 µM (active); in assay [2] it was 20.9 µM (active).
On to `Cc1ccc(NC(=O)Nc2cc(C(F)(F)F)ccc2F)cc1Nc1ccc2c(c1)NC(=O)C2=Cc1ccc[nH]1`, for which the Potency is 5.26 µM (active) in assay [1]; 6.62 µM (active) in assay [2]; 5.26 µM (active) in [3]; 8.33 µM (active) in assay [4]; 4.18 µM (active) in assay [5]; 3.32 µM (active) in [8].
Consider `CC[C@H](CC#N)OC(=O)N[C@@H](C)c1cccc(NC(=O)Nc2ccc(-c3cnco3)c(OC)c2)c1`, for which the Potency in assay [9] is 1.48 µM (active); in assay [4], 1.18 µM (active); in assay [5], 4.18 µM (active); in assay [6], 2.64 µM (active).
On to `N#CC(c1ccc(Cl)cc1)c1c(Cl)cc(-n2ncc(=O)[nH]c2=O)cc1Cl` (stereo unspecified), for which the Potency in assay [1] was 14.8 µM (active); in assay [2] it was 18.7 µM (active); in [3], 20.9 µM (active); in [5], 18.7 µM (active); in assay [8], 23.5 µM (active). For the same molecule, in assay [7], the Potency result is “inactive”.
With `Cc1cccc2c1CC[C@H](CN1CCC(c3c(Cl)cccc3Cl)CC1)C[C@@H]2O`, the Potency in [1] is 20.9 µM (active); in assay [2], 20.9 µM (active); in [3] it was 14.8 µM (active); in assay [5], 20.9 µM (active); in [8], 18.7 µM (active); in [6], 16.6 µM (active).
For the molecule `Cc1cc2c(cc1C1(c3ccc(C(=O)O)cn3)CC1)C(C)(C)CCC2(C)C`, the Potency entry in [9] is “inactive”. The Potency in assay [5] was 26.4 µM (active); in assay [6], 0.0118 µM (active).
`Cc1cc(NC(=O)Nc2ccc(N(C)C)cc2)c2cc(F)cc(F)c2n1`: the Potency result in [1], in [4], in assay [5] and in assay [8] was “inactive” in each case. The Potency in assay [2] was 3.32 µM (active).
On to `Nc1ncnc2c1c(-c1cccc(OCc3ccccc3)c1)cn2C1CC(CN2CCC2)C1` (stereo unspecified), for which the Potency is 14.8 µM (active) in assay [1]; 23.5 µM (active) in assay [2]; 1.66 µM (active) in [3]; 0.166 µM (active) in assay [4]; 6.62 µM (active) in [5]; 26.4 µM (active) in [8]. Moreover, the Potency in [6] is 5.26 µM (active).
